# HIF-2a inh – blocks HIF-2a reporter activity. inhibition, % at 18.8 µM. 360,000 tested, 0.72% active. 786-0 RCC cells HIF-2a reporter, luciferase luminescence, overnight;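 active = inhibition of the luminescence signal of 40% or more relative to plate controls, in a single-dose primary screen at 18.75 µM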
# TRPM1 prom inh – MITF TRPM1 promoter inhibition in SK-MEL-5 cells | inhibition, % at 12.5 µM | SK-MEL-5 TRPM1 promoter luciferase, 24 h | 330,000 tested, 0.83% active;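 active = mean inhibition across replicates of 60% or more, whatever share of single replicates reaches that level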
# KKLEB tox – counter-screen for CF NF-kB inhibitors: cytotoxicity. KKLEB CF airway cells viability, ATPlite luminescence, overnight; stronger effect = lower value; cells stimulated with P. aeruginosa culture filtrate. activity change (cytotoxicity), % at 5 µM. 360,000 tested, 0.36% active;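 active = corrected activity change at or below -50% at 5 µM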
# Peg3 promoter – reduces Peg3 promoter-driven luciferase expression in HeLa. HeLa PEG-Prom luciferase reporter, luminescence, overnight. inhibition, % at 20 µM. 360,000 tested, 1.7% active;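 active = inhibition of at least 50% at 20 µM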
# CF NFkB block – inhibitors of cystic fibrosis induced NF-kB. KKLEB NF-kB-GFP reporter, PAF-induced, GFP fluorescence overnight. inhibition, % at 5 µM. 360,000 tested, 0.86% active. AID 588850;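 active = at least 50% inhibition at 5 µM, scaled per plate between neutral and stimulator controls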;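 also: PAF is a Pseudomonas aeruginosa culture filtrate used as stimulus; plate controls were PAF-stimulated DMSO wells for no effect and unstimulated DMSO wells for full effect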
# ABHD5-PLIN5 inh – blocks binding of human ABHD5 to perilipin-5. AID 602281. Q00G26+Q8WTS1. 360,000 tested, 0.78% active. inhibition, % at 4 µM. Split G. princeps luciferase complementation, luminescence, 4 h;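 active = inhibition above the mean inhibition across every tested compound plus 3 SD, cut at about 22% in these data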;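 also: 0% = DMSO only wells and the 100% control is not disclosed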
# Target sequence (Q00G26 whole entry, looked up): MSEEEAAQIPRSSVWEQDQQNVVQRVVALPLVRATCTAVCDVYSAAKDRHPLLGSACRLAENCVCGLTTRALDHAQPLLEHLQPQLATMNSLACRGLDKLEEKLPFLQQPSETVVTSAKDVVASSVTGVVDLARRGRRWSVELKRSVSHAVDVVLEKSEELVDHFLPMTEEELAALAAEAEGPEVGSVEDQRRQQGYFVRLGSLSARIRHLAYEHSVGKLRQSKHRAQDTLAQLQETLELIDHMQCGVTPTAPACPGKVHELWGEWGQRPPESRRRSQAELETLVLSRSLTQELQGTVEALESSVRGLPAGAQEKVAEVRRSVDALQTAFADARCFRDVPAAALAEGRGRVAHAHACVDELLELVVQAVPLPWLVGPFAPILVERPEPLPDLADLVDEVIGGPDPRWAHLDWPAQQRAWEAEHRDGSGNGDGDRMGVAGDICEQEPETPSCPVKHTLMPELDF
# Target sequence (Q8WTS1 whole entry, looked up): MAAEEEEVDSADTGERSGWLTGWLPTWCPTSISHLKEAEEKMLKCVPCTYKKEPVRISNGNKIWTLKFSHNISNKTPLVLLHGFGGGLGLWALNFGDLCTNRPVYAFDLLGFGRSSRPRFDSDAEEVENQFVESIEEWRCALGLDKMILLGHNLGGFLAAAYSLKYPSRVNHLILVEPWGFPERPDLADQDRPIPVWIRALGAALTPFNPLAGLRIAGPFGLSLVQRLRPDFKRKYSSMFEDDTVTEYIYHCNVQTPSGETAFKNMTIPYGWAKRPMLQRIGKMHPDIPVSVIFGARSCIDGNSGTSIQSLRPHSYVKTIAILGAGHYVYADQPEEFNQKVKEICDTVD
# The depositor's hits bear a star; / = not tested or not shown. Shown are actives, neighbours in structure and some others; about 3.1% of the full set was active somewhere.
SMILES,HIF-2a inh,TRPM1 prom inh,KKLEB tox,Peg3 promoter,CF NFkB block,ABHD5-PLIN5 inh
NC(=O)c1sc2nc(-c3ccccc3)c3c(c2c1N)CCCC3,12.6,2.3,6.0,18.2,-25.7,-7.9
C#CCOCCOCCOCCNc1nc(N2CCN(C(=O)CCCCCCCCCCNC(=O)Cn3cc(CCCCCN)nn3)CC2)nc(N2CCN(C(=O)CCCCCCCCCCNC(=O)[C@H]([C@@H](C)CC)n3cc(CCCCN=C(N)N)nn3)CC2)n1,-16.2,74.6*,15.3,25.4,-8.9,58.2*
C=C1CCC2C(C)(C(=O)O)CCCC2(C)C1CCC(CO)CCO (centres undefined),-0.9,/,16.2,107.0*,-8.0,-2.0
Cc1cc(C)c2nc(N3CCC(C(=O)NCCCN4CCCCC4)CC3)sc2c1,4.1,69.1*,-4.6,69.5*,25.7,12.4
CCN(c1ccccc1)S(=O)(=O)c1ccc2c(c1)C(C)(C)C(=O)N2C,8.6,/,-5.3,4.8,18.4,0.6
COc1ccccc1CN1C(=O)C(Cc2ccccc2)ON=C1c1ncccc1C (centres undefined),1.4,/,12.0,5.3,-12.3,-2.3
COc1cc(/C=C/C(=O)O)cc(OC)c1OC,-2.9,5.8,-10.5,1.1,18.2,2.5
COc1c(C)cccc1C(=O)Nc1ccc(N2CCN(C(=O)c3ccccc3C)CC2)cc1,-3.8,11.4,13.4,33.2,1.4,0.4
Cc1ccc(N=Cc2cc(Cc3ccccc3Cl)cc([N+](=O)[O-])c2O)c(O)c1,-31.6,-2.4,6.1,-40.5,73.3*,7.6
COc1cc(C(C)=O)ccc1Oc1ncccn1,1.7,-5.8,5.3,9.9,1.7,-5.2
CCn1c(/N=C/c2ccccc2NS(=O)(=O)c2ccc(C)cc2)nc2ccccc21,14.2,8.5,-16.2,24.1,61.0*,3.4
CC(C)Sc1cc(N2CCOCC2)nc(-c2ccc(Cl)cc2)n1,15.3,-4.8,6.3,16.4,6.0,-0.2
CCCCCCCCCCOC(=O)Cn1c(COc2ccc(OC)cc2)[n+](C)c2ccccc21,-57.2,85.5*,-22.3,105.3*,33.5,18.1
CCOC(=O)c1c(C)n(C)c2ccc(OC)c(NC(=O)CN3CCSCC3)c12,-7.0,2.7,7.3,76.6*,-5.4,1.3
Cc1cccc(C)c1OCC(O)CN1CCC(CN2C(=O)c3cccc4cccc(c34)C2=O)CC1 (centres undefined),29.1,14.3,-13.4,54.5*,-10.6,4.4
CCOC(=O)C1=CC[C@@H](c2ccccc2)N(S(=O)(=O)c2ccc(C)cc2)[C@H]1/C=C/c1ccccc1,11.4,/,-10.8,20.6,14.4,-6.8
O=C/C(=C\Nc1ccccn1)c1nc2cc(Cl)ccc2o1,-102.1,6.8,1.1,-43.9,-39.0,-2.2
CCN(CC)CCOCCOC(=O)C(CC)(CC)c1ccccc1,13.8,/,4.5,10.0,-1.7,22.8*
CCC(C)NC(=O)Cn1c(-c2ccccc2)cc(C(C)=O)c1C (centres undefined),2.2,-5.2,2.6,-6.6,-1.5,2.3
Cc1cccc2sc(NNC(=O)c3ccc(S(=O)(=O)N4CCc5ccccc5C4)cc3)nc12,29.9,52.0,2.5,60.5*,-29.7,23.3*
O=C(Nc1ccncc1)c1cc(S(=O)(=O)N2CCN(c3ccccc3)CC2)ccc1Cl,25.4,16.6,-5.3,9.1,23.2,0.4
Cc1ccc(C(=O)N2C(=S)C(c3ccc(F)cc3)=NC23CCN(C)CC3)cc1,14.4,51.1,-1.5,90.0*,-0.8,-2.3
Cc1cccc(NC(=O)/C(=C\c2ccc([N+](=O)[O-])o2)NC(=O)c2ccc(Cl)cc2)c1,6.1,2.4,-10.6,55.8*,10.9,3.5
CCCCC(CC)C(=O)N1CCN(C(=O)c2ccco2)CC1 (centres undefined),20.5,-1.0,12.0,12.3,7.2,-1.3
Cc1ccc(-n2nnc(-c3nccs3)n2)cc1,51.1*,55.0,-52.3*,48.4,-1.7,8.0
SMILES,HIF-2a inh,TRPM1 prom inh,KKLEB tox,Peg3 promoter,CF NFkB block,ABHD5-PLIN5 inh
Cc1cc(NC(=O)CSc2nc3sc(C)c(C)c3c(=O)n2C2CCCC2)no1,8.9,-0.7,-59.2*,20.0,36.4,0.5
CCN1/C(=C\c2ccc3cc(C)ccc3[n+]2CC)Sc2cc(C)c(C)cc21,13.7,72.6*,-12.3,37.6,-65.4,4.3
O=C(Nc1ccc(OC(F)F)c(Cl)c1)Nc1ccc2c(c1)OCO2,-203.0,-43.9,9.1,-107.5,40.4,-14.8
COc1ccc(CNC(=O)C/C(C)=N/NC(=O)c2ccccc2OC)cc1,11.1,12.9,3.5,0.6,17.9,1.2
S=C(NCCC(c1ccccc1)c1ccccc1)Nc1ccc(Cl)cc1,-35.0,5.0,-2.2,54.6*,7.4,-10.7
Cc1cccc2cc(C#N)c(SCC(=O)N3CC(=O)Nc4ccccc43)nc12,25.4,64.7*,10.3,21.2,-0.7,-0.4
Clc1ccc2c(NCCNC3CCCCC3)ccnc2c1,-35.8,94.9*,-16.9,83.6*,12.0,-3.6
COc1cc(CN(CCN(C)C)Cc2ccccc2)ccc1OCc1ccccc1,3.7,-19.9,-5.6,8.6,18.9,3.4
CC(NC1=CC(=O)c2cccnc2C1=O)C(O)c1ccccc1 (centres undefined),19.3,110.0*,-31.8,27.9,79.9*,0.4
Cc1nnc(NC(=O)c2ccc(N3CCCC3=O)cc2)s1,-137.8,-87.2,-22.8,-118.7,-10.1,-1.8
O=C(NCCc1ccc(Cl)cc1)C1CCC(CNc2nc(=S)[nH]c3ccccc23)CC1 (centres undefined),35.5,76.3*,-11.3,31.0,7.8,3.9
O=S(=O)(c1ccccc1)c1ncc(C(F)(F)F)cc1O,14.3,-5.8,8.2,15.8,14.9,-7.2
O=C1C(Cl)=C(NCCN2CCOCC2)C(=O)c2ccccc21,-6.6,69.3*,3.5,-23.3,12.4,-16.0
COc1ccc(CCNCC(O)COc2cccc(Br)c2)cc1 (centres undefined),21.2,-3.4,-8.5,74.2*,26.7,-0.1
CCN(CC(=O)Nc1c(F)cccc1F)C(=O)c1cc(-c2cccs2)nn1-c1ccccc1,5.5,2.6,-6.8,58.1*,13.0,3.5
